Among all 650,000 compounds or so, about 6,800 (1%) were called active. For the sample, actives were picked, then their nearest neighbours and some compounds at random. Unmarked numbers belong to inactive results. Cut-off read from the data, not from the text of the source: active = activation above about 4.9%; inactive = the rest.
Target: G-protein coupled receptor 151 (Homo sapiens) (UniProt Q8TDV0)
Test: activators of human GPR151, primary screen, cell-based, PathHunter beta-arrestin, luminescence (AID 1508602);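 note: 0% = median of compound wells and 100% = cells with positive control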
Conditions: PathHunter beta-arrestin GPR151 cells, at 11.2 µM, active compounds read high

G-protein coupled receptor 151 (Homo sapiens), sequence (Q8TDV0 whole entry, looked up): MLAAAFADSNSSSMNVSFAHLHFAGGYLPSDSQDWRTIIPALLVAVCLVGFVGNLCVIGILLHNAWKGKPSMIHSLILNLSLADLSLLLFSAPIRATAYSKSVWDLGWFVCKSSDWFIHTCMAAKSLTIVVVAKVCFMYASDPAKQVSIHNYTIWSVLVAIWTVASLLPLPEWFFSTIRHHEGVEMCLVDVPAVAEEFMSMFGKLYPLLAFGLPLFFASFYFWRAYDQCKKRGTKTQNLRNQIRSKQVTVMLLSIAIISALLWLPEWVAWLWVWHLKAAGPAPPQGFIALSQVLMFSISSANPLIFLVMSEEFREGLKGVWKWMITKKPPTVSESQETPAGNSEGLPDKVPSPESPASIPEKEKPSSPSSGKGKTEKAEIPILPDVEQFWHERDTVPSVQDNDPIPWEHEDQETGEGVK

Row | Compound | activation
1 | CCC(C(=O)N1CCCCC1)n1c(C)c2cnn(-c3ccccc3)c(=O)c2c1C (configuration not stated) | 5.32% (active)
2 | COC(=O)c1oc2ccc(Br)cc2c1NC(C)=O | 6.57% (active)
3 | COc1ccc(NS(=O)(=O)c2cc3c4c(c2)CC(=O)N4CCC3)cc1Cl | 3.82%
4 | O=C(NCC1CCCO1)c1ccc(N2CC3CC(C2)c2cccc(=O)n2C3)c(NS(=O)(=O)c2ccc(Cl)cc2)c1 (configuration not stated) | -2.43%
5 | O=C(NCC1OCCCN1S(=O)(=O)c1ccccc1)C(=O)NC1CC1 (configuration not stated) | 0.198%
6 | COc1cc(-c2ncnn2-c2ccc(Cl)cc2)ccc1OCc1ccccc1 | -3.78%
7 | CCCCc1ccc(-c2nc(C=Nc3ccc(C(C)=O)cc3)c(O)o2)cc1 | -0.204%
8 | COc1cccc(/C=C2\C(=O)NC(=O)N(c3ccccc3Cl)C2=O)c1 | 1.26%
9 | CCOc1ccccc1NC(=O)CCc1nc(-c2ccc(OC)c(OC)c2)no1 | -1.02%
10 | CC(C)c1nc(CNC(=O)Cn2nnnc2CN2C[C@@H](C)O[C@@H](C)C2)cs1 | 0.432%
11 | Cc1cc(NC(=O)CSc2nnc3c(n2)[nH]c2ccc(S(=O)(=O)N4CCOCC4)cc23)no1 | -0.982%
12 | OCc1ccccc1CNc1ccc(F)cc1 | 10.3% (active)
13 | CCOC(=O)c1ccc(NC(=O)c2nn(Cc3ccccc3)c(=O)c3ccccc23)cc1 | -0.0773%
14 | CC(C)(C)c1ccc(S(=O)(=O)ON2C(=O)c3ccccc3C2=O)cc1 | 3.8%
15 | Cc1cccc(CN2CCC(n3nccc3NC(=O)C(C)(C)C)CC2)c1 | -0.39%
16 | CCC(C)Nc1nc2c(c(=O)[nH]c(=O)n2C)n1CC(O)COC(C)C (configuration not stated) | 5.88% (active)
17 | O=C(COc1ccc(S(=O)(=O)Nc2ccc(F)cc2)cc1)NC1CCCC1 | 1.64%
18 | CC(C)CC(C(=O)Nc1ccc([N+](=O)[O-])cc1)N1C(=O)c2ccccc2C1=O (configuration not stated) | 2.66%
19 | COc1cc(/C=C2/C(=N)N3N=C(CC(C)C)SC3=NC2=O)ccc1OC(=O)c1ccc(F)cc1 | -0.0343%
20 | O=C(CCS(=O)(=O)c1cccc2nsnc12)N1CCCCCC1 | -0.702%
21 | CCC1=C(C)c2cc3nc(C(=O)OCc4ccccc4)c(C)c-3c(C)n2C1C (configuration not stated) | 5.68% (active)
22 | CC(=O)N1CCc2c(sc(NC(=O)CCS(=O)(=O)c3ccccc3)c2C#N)C1 | -0.234%

Row | Compound | activation
23 | Clc1ccccc1C1C=C(c2ccc(I)cc2)Nc2nnnn21 (configuration not stated) | 13.5% (active)
24 | O=C(NC1CC1)c1ccc(-c2nc(NCCN3CCOCC3)c3[nH]cnc3n2)cc1 | 2.27%
25 | O=C(COc1ccc([N+](=O)[O-])cc1)Nc1cccc(Br)c1 | 0.574%
26 | Cc1sc(NC(=O)CN(C(=O)CCc2ccccc2)C2CCCC2)c(C(N)=O)c1C | 0.0057%
27 | Cc1ccc(CNC(=O)CN2C(=O)C3C4C=CC(C4)C3C2=O)o1 (configuration not stated) | 0.668%
28 | CCCCCC(=O)N/N=C(/C)c1ccc(O)cc1O | 7.91% (active)
29 | C#CCOc1ccc(C=C2C(=O)NC(=S)NC2=O)cc1Cl | -0.112%
30 | CNC(=O)C(=O)Nc1cc(OC)ccc1OC | -0.733%
31 | CC(C)NC(=O)c1sc(=S)n2c1[nH]c(=O)c1ccc(C(=O)NCCN(C)C)cc12 | 1.68%
32 | COc1ccc(C2CC(c3ccccc3)n3ncnc3N2)cc1 (configuration not stated) | -0.25%
33 | O=C1CCC(CCC(=O)N2CCCC2)(Cc2cccc3ccccc23)N1 (configuration not stated) | 0.278%
34 | CCN(CC)S(=O)(=O)c1ccc(N2CCCC2)c(C(=O)O)c1 | 1.07%
35 | C/C(N)=C1\C(=O)C(=O)N(C)C1c1ccccc1 (configuration not stated) | -1.33%
36 | Cc1cccc(C(=O)Nc2ccc(C(=O)Nc3ccc(C(=O)Nc4ccccc4C)cc3)cc2)c1 | 2.61%
37 | COc1cc(Br)cc(/C=N/NC(=O)c2cc(-c3ccccc3)n[nH]2)c1O | 3.1%
38 | Cc1ccc(C2=N/C(=C\c3cccc(Cl)c3)C(=O)O2)cc1 | -1.7%
39 | C=CCn1c(SCC(=O)N2c3ccccc3CC2C)nc2sc(C)c(C)c2c1=O (configuration not stated) | 0.176%
40 | Cc1ccc(N2C(=O)CC(N3CCC(Cc4ccccc4)CC3)C2=O)cc1Cl (configuration not stated) | -0.328%
41 | Cc1ccc(OCCN2CCNCC2)cc1C | -1.28%
42 | Cc1cc(N2CCOCC2)ccc1C=C1C(=O)c2ccccc2C1=O | 5.28% (active)
43 | CN(C)c1cccc(Nc2cc(C(=O)Nc3ccc(N4CCOCC4)cc3)ccn2)c1 | 5.03% (active)
44 | CC(C)CC(=O)Nc1ccc(NC(=O)CC(C)C)c(Cl)c1 | 0.466%

Row | Compound | activation
45 | O=c1cc(-c2cc3cc(Cl)ccc3oc2=O)c2ccc(O)cc2o1 | -0.104%
46 | CCCCN(C)CCCNC(=O)C1CCN(c2nc3ccc(OC)cc3s2)CC1 | -1.77%
47 | NC(=O)c1nc(-c2ccccc2)nc2c1[nH]c(=O)n2-c1ccc(F)cc1 | 0.0137%
48 | COc1ccccc1NC(=O)c1c(NCc2cccs2)sc2c1CCCC2 | 1.25%
49 | COc1ccc(N2CCN(c3ncnc4c3c(-c3ccccc3)cn4-c3ccc(C)cc3)CC2)cc1 | -2.7%
50 | COc1ccc(/C=N/N=C2/NC(=O)CS2)c(OC)c1 | -0.156%
51 | Cc1cccc(C)c1-n1c(=S)sc2c(=O)n(-c3cccc(Cl)c3)c(SCC#N)nc21 | 7.07% (active)
52 | COc1ccc(-c2noc(N3CCC(C(=O)NCCCN4CCN(C)CC4)CC3)n2)cc1 | 7.49% (active)
53 | O=C(CCc1nnc(CCCCc2ccccc2)o1)N1CCC(N2CCSCC2)CC1 | 7% (active)
54 | CCN(Cc1ccccc1)C(=O)Nc1ccc(-c2cn[nH]c2)cc1OCCN(C)C | 0.0869%
55 | O=C(Cn1cnc2c(cnn2-c2ccc(F)cc2)c1=O)NCCc1ccccc1 | 0.508%
56 | CCOc1ccc(/C(O)=C2/C(=O)C(=O)N(CCN(CC)CC)C2c2ccc(C)cc2)c(C)c1 (configuration not stated) | 0.496%
57 | CCOc1ccc(NC(=O)N(CC(C)C)CC(C)C)cc1 | -1.58%
58 | CCCc1cc(=O)[nH]c2nnc(SCC(=O)Nc3cc(OC)ccc3OC)n12 | -0.547%
59 | CCCc1cc2c(=O)c(-c3ccc4c(c3)OCO4)coc2cc1O | 0.792%
60 | CCN1CCN(C(=O)c2cc3c(=O)n(C)c4ccccc4c3s2)CC1 | 0.989%
61 | CCc1ccc(NS(=O)(=O)c2ccc(Cl)cc2)cc1 | 5.43% (active)
62 | Cc1cccc(C)c1-n1c(=S)sc2c(=O)n(-c3cccc(Cl)c3)c(SCc3cccc([N+](=O)[O-])c3)nc21 | -0.958%
63 | COc1ccc(CCn2c(-c3ccc(S(=O)(=O)N4CCOCC4)cc3)csc2=Nc2cccc(C(F)(F)F)c2)cc1OC | 0.281%
64 | CC(C)CC(C(=O)Nc1ccc(Cl)cc1)N1C(=O)c2ccccc2C1=O (configuration not stated) | -0.915%
65 | O=C(Cc1cccc2ccccc12)Nc1ncn[nH]1 | 0.255%
66 | COc1ccc(-n2c(=S)[nH]c3cc(C(=O)Nc4cccc(Cl)c4)ccc3c2=O)c(OC)c1 | 1.31%

Row | Compound | activation
67 | CCN(CC)C(=O)C1CCCN(c2cccc(C(=O)NCCc3ccc(OC)cc3)c2)C1 (configuration not stated) | -1.08%
68 | COc1cc(C2Nc3cc(C)c(C)cc3NC3=C2C(=O)CC(C)(C)C3)cc(OC)c1OC (configuration not stated) | 0.742%
69 | CCCOc1ccc([N+](=O)[O-])cc1C1NC(=S)NC(C)=C1C(=O)OC (configuration not stated) | -1.65%
70 | CCc1ccc(-n2c(C)c(C)n3c4c(=O)n(CC)c(=O)n(C)c4nc23)cc1 | 5.92% (active)
71 | CC(C)(C)c1ccc(C(=O)NCCC(=O)NCCc2ccccc2)cc1 | 0.46%
72 | O=C(c1cc([N+](=O)[O-])ccc1NC1CCCCC1)N1CCOCC1 | 9.09% (active)
73 | O=C(CN1C(=O)CCC1=O)NC(c1ccccc1)c1ccccc1 | -0.973%
74 | COc1ccc(S(=O)(=O)N(C)CC(=O)NCc2ccccn2)cc1C | 2.7%
75 | COC(=O)c1c(NC(=O)Nc2ccc(Cl)c(Cl)c2)sc2c1CCCC2 | 8.57% (active)
76 | COc1ccc(-c2cc(C(=O)Nc3cc(Cl)ccc3O)no2)cc1OC | 0.999%
77 | Cc1cc(Br)ccc1OCC(=O)N1CCN(C=O)CC1 | -1.7%
78 | COc1cccc(-c2nc3cc(NC(=O)c4cncc(Br)c4)ccc3o2)c1 | -0.0884%
79 | O=C(Cc1cccs1)NCCS(=O)(=O)N1CCN(CCc2ccccc2)CC1 | 0.729%
80 | O=C(CN1C(=O)COc2ccc(Cl)cc21)Nc1ccccc1F | 0.859%
81 | O=C(NCCc1ccc(O)cc1)c1cccc(Nc2ccncn2)n1 | -1.69%
82 | CC1CCN(C(=O)C(NS(=O)(=O)c2ccc3c(c2)oc(=O)n3C)C(C)C)CC1 (configuration not stated) | 7.77% (active)
83 | N#C/C(=C/c1ccc(Br)o1)C(=O)NCCc1c[nH]c2ccccc12 | 0.189%
84 | CC(=O)Nc1ccc(NC(=O)/C=C\C(=O)O)cc1C | 2.3%
85 | Nc1nc(NC(=O)/C=C/c2ccc(F)cc2)nn1-c1ccccc1 | 10.7% (active)
86 | CC(=O)Oc1cc2c(C(=O)NCCN3CCOCC3)c(C)oc2c2ccccc12 | 7.59% (active)
87 | COc1cc(CN(C(=O)c2cncs2)C2CCCC2)cc(OC)c1OCC1CCCO1 (configuration not stated) | -1.02%
